From PubChem BioAssay
In the library only some 2.4% were active in any assay of this set; here they are far more common.
TRHR ag = qHTS for Small Molecule Agonists and Allosteric Enhancers of Human TRH Receptor: Primary Screen for Agonists; TRHR cells, calcium flux fluo-8, FDSS agonist mode; actives 0.18% (n = 360,000); Thyrotropin-releasing hormone receptor (Homo sapiens), P34981; activation, % at 2 µM; in the data active = activation above about 30%; also: 0% is about no effect
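In this calcium-flux screen, cells bearing human TRHR are dye-loaded with fluo-8, baselined for 10 cycles, then exposed to library compounds; positive kinetic calcium responses during the agonist phase mark hits, with TRH as control.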
HEK293 tox = qHTS of GLP-1 Receptor Inverse Agonists: Cytotox Screen | Potency, µM (highest dose often 38.3 µM), for inactives: top-dose activity change, negative = inhibition, usual class: inhibitors | HEK293 cAMP-luciferase reporter cells, luminescence, 24 h | actives 0.13% (n = 410,000) | AID 624418, 2012;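 also: loss of luciferase light is scored as toxicity; potency is read from the fitted curve at half-maximal effect; % is scaled to controls: 0 for no effect and ±100 for the full control effect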
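Here, cytotoxicity is scored as loss of luminescence. The MLSMR collection was tested on cells seeded in medium containing 10% Nu serum, with a 24 hr compound exposure preceded by 12 hours of culture.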
GLP-1R agonist = qHTS of GLP-1 Receptor Agonists | HEK293 GLP-1R CRE-luciferase, luminescence, 4-6 h; cells express a hypersensitive GLP-1R form | Potency, µM (titrated, usually from 45.6 µM), for inactives: top-dose activation, usual class: activators | AID 624172, 2012 | Glucagon-like peptide 1 receptor (Homo sapiens), P43220 | actives 0.007% (n = 380,000); also: potency is read from the fitted curve at half-maximal effect; % of control where 0% means no effect
PTHR1 ag = qHTS for PTHR1 Agonists: Primary Screen; Parathyroid hormone/parathyroid hormone-related peptide receptor (Homo sapiens), Q03431; HEK293 GP2 PTHR1 cells, GloSensor cAMP luminescence, 1 h; Potency, µM (highest dose often 115 µM), inactives show at the top dose activation, usual class: activators; actives 0.075% (n = 410,000); AID 743266, 2014; also: potency is read from the fitted curve at half-maximal effect; nearly all actives have a fitted effect of over 55% in size
Target sequence (Q03431 whole entry, looked up): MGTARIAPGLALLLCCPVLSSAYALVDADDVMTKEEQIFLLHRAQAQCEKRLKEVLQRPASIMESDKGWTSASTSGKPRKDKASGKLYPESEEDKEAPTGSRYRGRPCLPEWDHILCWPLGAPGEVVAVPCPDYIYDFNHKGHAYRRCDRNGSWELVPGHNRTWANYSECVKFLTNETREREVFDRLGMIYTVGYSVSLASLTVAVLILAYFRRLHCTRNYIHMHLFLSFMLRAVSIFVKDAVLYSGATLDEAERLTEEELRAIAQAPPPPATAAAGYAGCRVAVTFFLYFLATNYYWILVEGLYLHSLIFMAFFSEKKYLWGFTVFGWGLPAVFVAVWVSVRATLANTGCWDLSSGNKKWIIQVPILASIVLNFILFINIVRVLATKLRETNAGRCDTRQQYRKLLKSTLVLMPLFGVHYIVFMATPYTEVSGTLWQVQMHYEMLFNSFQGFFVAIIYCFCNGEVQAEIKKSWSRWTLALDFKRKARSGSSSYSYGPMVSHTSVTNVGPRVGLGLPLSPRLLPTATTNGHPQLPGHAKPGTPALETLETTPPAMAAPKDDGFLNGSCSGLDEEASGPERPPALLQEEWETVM
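HEK-293-derived GP2 cells expressing PTHR1 and a GloSensor cAMP reporter, 3,000/well, plated overnight, given luciferin plus IBMX (each 0.5 mM as added) for 1 h at 37 °C, then compound for 1 h at 37 °C. Luminescence was read after 15 min at room temperature.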
TRHR PAM = qHTS for Small Molecule Agonists and Allosteric Enhancers of Human TRH Receptor: Primary Screen for Enhancers; enhancement, % at 2 µM; Thyrotropin-releasing hormone receptor (Homo sapiens), P34981; actives 0.66% (n = 360,000); TRHR cells, fluo-8 calcium fluorescence, EC20 TRH enhancement; in the data active = enhancement above about 30%; also: 0% is about no effect
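Enhancer read-out: after compound pinning and an initial kinetic agonist-mode read, an EC20 of TRH (10 nM final) was injected and fluo-8 calcium signal (Ex 480/Em 530) followed at 1 s/cycle for 100 cycles in TRHR-expressing cells.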
GLP1R inv ag = qHTS of GLP-1 Receptor Inverse Agonists (Inhibition Mode); Glucagon-like peptide 1 receptor (Homo sapiens), P43220; HEK293 GLP-1R CRE-luciferase, luminescence, 24 h; GLP-1R form is constitutively active; Potency, µM (series often up to 38.3 µM), without a hit: top-dose activity change, negative = inhibition, most hits filed as inhibitors; actives 1.6% (n = 410,000); AID 624417, 2012; also: potency is read from the fitted curve at half-maximal effect; % is scaled to controls: 0 for no effect and ±100 for the full control effect; nearly all actives have a fitted effect of over 55% in size
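GLP-1R inverse agonism mode: basal reporter luminescence in engineered HEK293 cells measured after one day of compound exposure at 37 deg C, with a 12 min room-temperature detection step.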
* hit, by the source's call; i = inactive; u = inconclusive; x = no result shown; [ ] = dose if it differs, or a comment. Unless noted, calls follow the shape of the dose curve; as a rule, active = well fitted curve in the direction sought with a large enough effect; inconclusive = small, poorly fitted or top-dose-only effect, or another doubt; inactive = no such curve, though single readings can be large; an effect the other way counts as inactive or inconclusive.

SMILES	TRHR ag	HEK293 tox	GLP-1R agonist	PTHR1 ag	TRHR PAM	GLP1R inv ag
COc1cccc(C(=O)NC2CC3CCCC(C2)N3CC(=O)Nc2ccccc2C(F)(F)F)c1 (stereo not given)	0.1	-8.1%	8.5%	-33.1%	-5.1	2.24µM*
Cc1ccc(CN2CCC(CNC(=O)Nc3ccc(Cl)cc3)C2)cc1 (stereo not given)	3.2	-17.6%	x	i	6.0	-28.3%
CN(C)CCNC(=O)c1cccc2nc3c(ccc4ccccc43)nc12	x	11.5%	-9.8%	-20.4%	x	8.91µM*
CCN(C(=O)CSc1nc(-c2ccccc2)no1)c1cccc(C)c1	0.6	-22.1%	x	-43.3%	-5.1	1.26µM*
CCN1C(=O)/C(=C/c2ccc(N3CCCC3)cc2)NC1=S	110.6*	u	-5.7%	-45.6%	17.8	u
Cc1ccc(C(C(=O)NC2CCCC2)N(C(=O)Cc2cccs2)c2ccc(C)c(C)c2)o1 (stereo not given)	0.3	-28.2%	2.7%	i	-7.6	10µM*
O=[N+]([O-])c1ccc(Cl)cc1NCc1cccnc1	x	-2.8%	21.8%	-6.9%	x	5.62µM*
CCn1c(C(=O)NCc2ccccc2Cl)cc2sc(Cl)cc21	0.0	0.6%	x	-15.5%	-2.1	-18.3%
Cc1cc(C(=O)N2CCc3c([nH]c4ccccc34)C2c2c(F)cccc2Cl)no1 (stereo not given)	0.1	-10.7%	-4.9%	i	-4.4	10µM*
O=C(C#Cc1ccccc1)c1ccco1	5.6	u	-2.9%	-39.5%	15.0	u
CC(C)(C)C(=O)NC(=S)NNC(=O)c1ccncc1	0.4	8.1%	1.8%	-7.6%	3.8	-19.0%
COc1ccccc1CNC(=O)Cn1c(-c2cccs2)cc2cc(F)ccc21	0.0	-5.4%	x	50.1µM*	2.9	13.6%
COC(=O)C1CC(=O)N(c2ccc(C)cc2)C1 (stereo not given)	-0.5	-8.9%	8.4%	-23.4%	2.7	12.2%
CN(CC(=O)O/N=C(\N)c1cccc([N+](=O)[O-])c1)S(=O)(=O)c1ccccc1	-0.3	1.8%	6.3%	-11.0%	0.7	-0.6%
O=C(/C=C/c1cn(-c2ccccc2)nc1-c1cccc(Cl)c1)N1CCN(c2ccccn2)CC1	0.0	-8.8%	1.5%	-32.6%	-9.5	7.08µM*
CN(Cc1ccsc1)C(=O)CCc1nnc(Cc2c[nH]c3ccccc23)o1	-0.1	-4.8%	0.8%	i	36.0*	13.0%
CCOc1ccc(-n2c(=O)c3sccc3n(CC(=O)NC3CCCCC3)c2=O)cc1	-0.8	4.7%	10.2%	-8.3%	38.6*	-8.3%
c1csc(-c2nc3ccccc3s2)c1	-0.1	1.3%	7.1%	-76.2%	3.6	16.4%
Cc1cccc(SCc2noc(C(=O)NC(C)C)c2C(=O)O)c1	0.8	-19.2%	-2.1%	i	2.8	u
Cc1cc(C)nc(N/N=C/C=C/c2ccccc2)n1	-0.2	11.2µM*	-6.2%	i	-7.6	u
O=C(NCC1CCN(Cc2cccc(Cl)c2)CC1)Nc1ccccc1Cl	2.5	-8.0%	9.9%	i	0.6	10µM*
Cc1cccc(NC(=O)CCn2nc(-c3ccccc3)c3ccccc3c2=O)c1	0.9	-10.0%	x	-89.3%	-13.2	u
C=C(C)C1CC=C(C)/C(=N/NC(=O)c2ccccc2[N+](=O)[O-])C1 (stereo not given)	0.6	0.1%	9.7%	-26.6%	36.3*	u
O=C(NC(NC(=S)Nc1ccccc1O)C(Cl)(Cl)Cl)c1ccco1 (stereo not given)	0.6	-4.6%	-8.5%	i	6.8	u
CCCCCCc1cc2cc(C(=O)OCC)c(=O)oc2cc1O	13.4	70.7%	-9.4%	i	2.7	3.7%
SMILES	TRHR ag	HEK293 tox	GLP-1R agonist	PTHR1 ag	TRHR PAM	GLP1R inv ag
C[C@@H]1NC(=O)c2cc([N+](=O)[O-])cc(I)c2NCCCC[C@@H](C(N)=O)NC(=O)[C@H](CCC(=O)O)NC1=O	-0.3	u	-2.1%	-9.7%	-4.5	20.3%
CN(C(=S)Oc1ccc(C(=O)Nc2ccccc2)cc1)c1ccccc1	0.9	2.3%	2.4%	-22.0%	-1.3	8.91µM*
Cc1nn(Cc2c(F)c(F)c(F)c(F)c2F)c(C)c1NC(=O)c1ccc(COc2ccccc2Cl)o1	-0.2	-7.0%	-3.1%	-9.6%	-25.4	10µM*
O=C(Oc1c(-c2ccccc2)oc2ccccc2c1=O)c1ccccc1	-0.6	72.2%	-1.2%	-14.9%	-3.8	5.01µM*
CCCC(=O)OC/C(O)=C(\C#N)c1nc2ccccc2[nH]1	1.3	10µM*	8.4%	-8.0%	11.9	u
CCOC(=O)c1cnc(-n2nc(C)cc2C)nc1NCc1ccccc1	1.2	u	-1.9%	-17.7%	-4.0	3.55µM*
CCOc1ccc2nc(N(CCCN(C)C)C(=O)c3ccc4c(c3)CCCC4)sc2c1	1.1	u	2.3%	u	-2.9	u
O=C(CN1CCCCCC1)N1c2ccccc2Sc2ccccc21	1.5	-0.4%	11.0%	3.1%	1.5	-20.7%
COc1ccc(-c2csc(NC(C)c3nc4cc(Cl)c(N5CCCCC5)cc4n3CCCO)n2)cc1 (stereo not given)	x	-26.9%	7.8%	-5.9%	x	u
Nc1nonc1-n1nnc(C(=O)N/N=C/c2ccccc2F)c1CN1CCOCC1	x	-11.2%	18.8%	-47.5%	x	26.4%
Cc1c2ccccc2nc2c(F)c(NC(C)C)c(F)c(F)c12	39.6*	-12.8%	25.2%	i	6.1	36.4%
CCC(C)(C)C1CCC2(CC1)NC(=O)N(CC(=O)N(C)Cc1ccc(OC(F)F)cc1)C2=O (stereo not given)	0.4	-11.1%	14.2%	-25.7%	-1.5	1.41µM*
COc1cc(/C=C/C(=O)OCC(=O)N2CCc3ccccc32)cc(OC)c1OC	x	3.3%	-6.9%	-14.6%	x	-0.1%
Cc1ccc(C)n1-c1ncn[nH]1	0.3	-1.4%	-12.0%	i	30.2*	0.5%
O=C(Nc1ccc(SC(F)F)cc1)c1cc(-c2ccncc2)nc2ccccc12	0.3	u	-6.1%	-30.0%	-3.1	u
Cc1ccc(-n2c(Cn3nc(C(F)F)cc3C(F)F)n[nH]c2=S)cc1	0.4	-4.4%	-12.4%	i	4.1	u
